According to PubChem BioAssay AID1851 (National Center for Advancing Translational Sciences (NCATS), 2009):
Several values for one entry are separate records, joined by “and”; a condition that tells them apart may be missing. Identical values can stand only once. Out of some 16,000 compounds screened, about 2,600 (16%) were called active. Roughly 20% stayed inconclusive and do not appear here. A selection follows. A number with no mark means an inactive call. The call rests on the fitted dose curve; in most records, active means well fitted curve in the direction sought with a large enough effect; inconclusive means small, poorly fitted or top-dose-only effect, or effect the other way; inactive means no such curve, though single readings can be large or run the other way.

target: Cytochrome P450 2D6 (Homo sapiens) (UniProt P10635); assay: Cytochrome panel assay with activity outcomes; conditions: recombinant CYP, pro-luciferin dealkylation, luminescence, p450-cyp2d6; series mostly up to 57.1 µM
Sequence (P10635 whole entry, looked up): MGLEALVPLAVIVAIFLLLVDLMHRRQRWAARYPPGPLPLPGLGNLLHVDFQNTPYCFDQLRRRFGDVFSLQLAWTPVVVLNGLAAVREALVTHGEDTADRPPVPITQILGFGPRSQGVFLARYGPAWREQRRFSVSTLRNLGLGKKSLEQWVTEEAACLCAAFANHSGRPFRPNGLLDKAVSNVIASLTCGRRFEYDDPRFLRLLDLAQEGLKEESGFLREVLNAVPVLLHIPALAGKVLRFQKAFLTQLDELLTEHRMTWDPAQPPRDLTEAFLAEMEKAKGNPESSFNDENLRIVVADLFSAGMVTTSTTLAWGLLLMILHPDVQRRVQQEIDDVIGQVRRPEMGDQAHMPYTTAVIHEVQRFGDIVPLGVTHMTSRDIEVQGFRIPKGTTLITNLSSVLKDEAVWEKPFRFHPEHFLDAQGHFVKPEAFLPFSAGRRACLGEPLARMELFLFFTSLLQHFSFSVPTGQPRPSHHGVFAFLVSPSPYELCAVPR
On the % scale 0 is the no-effect control and ±100 the full control effect.

SMILES | AC50 | activity, negative = inhibition
CCOC(=O)N1CCC(NC(=O)CS(=O)(=O)Cc2nc(-c3cccc(OC)c3)oc2C)CC1 | inactive | –
CCOC(=O)N1CCN(C(=O)C(C)SCc2ccccc2)CC1 (stereo not drawn) | inactive | –
COc1ncc2nc(-c3cccs3)c(=O)n(CCc3ccccc3)c2n1 | inactive | –
CCOc1ccc(Cc2nccc3cc(OCC)c(OCC)cc23)cc1OCC | – | 2.76% [at 25.6 µM]
CC(=O)N1CCN(C(=O)CC2OC(=O)c3ccccc32)CC1 (stereo not drawn) | inactive | –
Cc1ccc(C(=O)NCCCN2CCOCC2)cc1N1CCCC1=O | inactive | –
COc1ccccc1S(=O)(=O)Nc1ccc(-c2nnc3n2CCCCC3)cc1 | inactive | –
COCCCn1nnnc1SCC(=O)N1CCCC1 | inactive | –
Clc1ccccc1C(Nc1cnccn1)Nc1cnccn1 | – | 10.1% [at 11.4 µM]
CN(CCc1ccc(Cl)c(Cl)c1)CCN1CCCCCC1 | 0.126 µM (active) | –
CC(=O)CC(=O)[C@@]1(O)CC[C@@H]2[C@@H]3C=C(C)C4=CC(=O)CC[C@@H]4[C@H]3CC[C@]21C | inactive | –
COCCn1nc2cc(C(=O)NCc3cc(C(F)(F)F)cc(C(F)(F)F)c3)ccc2c1OC | 2.51 µM (active) | –
O=C1CC(=O)N(CCc2ccc(F)cc2)C(=O)N1 | inactive | –
O=c1oc2cc(N=Cc3ccc4c(c3)OCO4)ccc2c2ccccc12 | – | 4.96% [at 11.4 µM]
COc1ccc(C(=O)N2CCCCC2)cc1S(=O)(=O)Nc1ccccc1 | inactive | –
Cc1nn(-c2ccccc2)c(-c2ccccc2)c1C(=O)O | inactive | –
COc1cccc(/C=N\NC(=O)C2C(=O)NCC2c2ccccc2)c1O (stereo not drawn) | inactive | –
O=C(Nc1ccccc1)/C(=C\c1ccc2c(c1)OCO2)NC(=O)c1ccco1 | 15.8 µM (active) | –
C=CC1=C(C(=O)O)N2C(=O)[C@@H](NC(=O)/C(=N\OCC(=O)O)c3csc(N)n3)[C@@H]2SC1 | inactive | –
Cn1c(=O)c2[nH]c(CCCc3ccc([N+](=O)[O-])cc3)nc2n(C)c1=O | – | -15.3% [at 11.4 µM]
C/C=C1\C(=O)C[C@@H]2[C@@H]3CCC4=CC(=O)CC[C@@]4(C)[C@H]3CC[C@@]12C | inactive | –
Fc1ccc2c(c1)C(c1ccncc1)=NNC(c1ccc(Cl)cc1)=N2 | 0.398 µM (active) | –

SMILES | AC50 | activity, negative = inhibition
CCN1C(=O)/C(=C2\SC(=S)N(CCCOC)C2=O)c2ccccc21 | inactive | –
CC(CP(=O)(O)O)NC(=O)Cc1ccccc1 (stereo not drawn) | inactive | –
O=[N+]([O-])c1ccc([C@@H](Nc2ccccc2)c2ccc3cccnc3c2O)cc1 | – | -2.01% [at 11.4 µM]
O=S1(=O)[C@H]([C@H]2CC3c4ccccc4C2c2ccccc23)[C@@H](N2CCCCC2)[C@@H]1c1ccccc1 | 3.16 µM (active) | –
CN(C)c1ccc(-c2cc(N(C)Cc3ccco3)ncn2)cc1 | 7.94 µM (active) | –
COc1ccc(C(=S)Nc2ccccc2)cc1 | inactive | –
COCc1nnc(NC(=O)CSc2ccc(C)cc2)s1 | inactive | –
Nc1ccc(Nc2ccccc2)cc1 | inactive | –
FC(F)(F)c1cccc(-c2nc3nc(Cl)c(Cl)nc3[nH]2)c1 | – | -1.57% [at 11.4 µM]
COC(=O)[C@H]1C[C@@H]1[C@H](NC(=O)c1cnccn1)c1ccccc1 | inactive | –
CN(Cc1cc(Br)cc(Br)c1O)Cc1c(O)ccc2ccccc12 | 1.58 µM (active) | –
COc1ncc2nc(-c3cc(F)cc(F)c3)c(=O)n(C[C@H]3CCCO3)c2n1 | inactive | –
Cn1c(=S)c2[nH]c(SCCCc3ccccc3)nc2n(C)c1=O | – | -0.099% [at 11.4 µM]
COC(=O)c1c(-n2c(C)cc(C=O)c2C)sc2c1CCCC2 | inactive | –
CCNc1ncc2nc(-c3ccc(OC)cc3)c(=O)n(Cc3cccc(OC)c3)c2n1 | inactive | –
CC(=O)COc1ccc2c(C)c(C)c(=O)oc2c1 | inactive | –
O=c1[nH]c2cc(Br)cnc2nc1/C=C(\O)c1ccc(F)cc1 | inactive | –
Cc1ccc(S(=O)(=O)Oc2ccc(C3C4=C(CCCC4=O)OC4=C3C(=O)CCC4)cc2)cc1 | 7.94 µM (active) | –
CCC(=O)OCN1C(=O)C=CC1=O | – | 6.64% [at 11.4 µM]
O=C(CSc1nc2ccccc2c(=O)n1Cc1ccccc1)NCc1ccco1 | inactive | –
CCO/C([O-])=N/c1c[n+](N2CCOCC2)no1 | – | 11.1% [at 25.6 µM]
CCNC(=S)NNC(=O)c1cc(C2CC2)nc2ccccc12 | inactive | –

SMILES | AC50 | activity, negative = inhibition
CCOC(=O)c1[nH]c(C(=O)O)c(CCC(=O)OC)c1C | inactive | –
O=C(C[n+]1cccc(NC(=O)c2ccccc2)c1)c1ccc(NC(=O)c2ccccc2)cc1 | 14.1 µM (active) | –
COc1cccc(Cn2c(=O)c(-c3cccc(C#N)c3)nc3cnc(OC)nc32)c1 | inactive | –
CCn1c2ccccc2c2cc(NC(=O)CSc3nnc(-c4ccc(OC)c(OC)c4)n3N)ccc21 | 14.1 µM (active) | –
O/N=C/c1cc(Cl)ccc1OCc1cccc2ccccc12 | 15.8 µM (active) | –
Cc1[nH]n2c(=O)c(C#N)c(-c3ccccc3)nc2c1-c1ccccc1 | inactive | –
Cc1noc(C)c1C(=O)N1CCC2(CCN(Cc3ccccc3)CC2)CC1 | inactive | –
CC1CCN(CC(=O)Nc2cccc([N+](=O)[O-])c2)CC1 | 5.62 µM (active) | –
CNC(=O)Oc1ccc2c(c1)[C@@]1(C)CCN(C)[C@@H]1N2C | 1.26 µM (active) and 631 nM (active) | –
COCCn1c(=O)c(-c2cc(F)cc(F)c2)nc2cnc(N(C)C)nc21 | inactive | –
CC(C)(C)C(=O)NC(c1ccc(Cl)cc1)[C@]1(C)C[C@H]1C1CCCCC1 (stereo partly drawn) | inactive | –
O=C(Nc1nnc(-c2ccc(Cl)cc2)o1)Nc1ccccc1Cl | inactive | –
COc1ccccc1-c1cncnc1NCc1cccs1 | 15.8 µM (active) | –
COc1ccc(C(=O)[C@H](Br)[C@H](Br)C(=O)O)cc1 | – | -14.6% [at 11.4 µM]
CC(=O)N1CCc2cc(S(=O)(=O)CCC(=O)Nc3c(C)n(C)n(-c4ccccc4)c3=O)ccc21 | inactive | –
CCOC(=O)c1c(C)[nH]c(C(=O)OCC(=O)NC2CCS(=O)(=O)C2)c1C (stereo not drawn) | inactive | –
O=C(Nc1c2c(nn1-c1ccc(F)cc1)CS(=O)(=O)C2)C12CC3CC(CC(C3)C1)C2 | inactive | –
CC(C)C(=O)Nc1ccc(C(=O)NNC(=O)CCCOc2ccc(Cl)cc2Cl)cc1 | inactive | –
CC(=C/c1ccccc1)/C=N/n1cnnc1 | inactive | –
COc1cnc(NS(=O)(=O)c2ccc(N)cc2)nc1 | inactive | –
C/C(CCN1CCc2nc(-c3ccccc3)c(-c3ccccc3)cc2C1)=N\OC[C@@H](O)[C@@H]1O[C@@H]2OC(C)(C)O[C@@H]2[C@H]1O | – | 12.8% [at 11.4 µM]
Cc1nc(SCC(=O)c2cc3ccccc3oc2=O)c(C#N)c(C)c1C(=O)Nc1ccccc1 | inactive | –

SMILES | AC50 | activity, negative = inhibition
CC(C)(C)[Si](C)(C)c1c2c(nc3ccc(OCc4ccccc4)cc13)-c1cccc(=O)n1C2 | inactive | –
O=C(Cc1ccccc1)NC1CCN(S(=O)(=O)c2ccc(C(=O)O)cc2)CC1 | inactive | –
O=C(c1ccco1)N1CCN(C(=O)C2(S(=O)(=O)c3ccc(Cl)cc3)CC2)CC1 | inactive | –
O=c1cnc2cnc(Oc3cccc(Cl)c3)nc2n1C1CC1 | inactive | –
Cn1c(=O)c2c(n(Cc3ccccc3)c1=O)NC(=O)C2CC(=O)NCc1cccc(Cl)c1 (stereo not drawn) | inactive | –
c1ccc(Oc2cc(-c3ccccc3)ncn2)cc1 | inactive | –
Cc1ccc(C)c(N2CCN(C(=O)C3CCN(S(=O)(=O)c4cccc5nsnc45)CC3)CC2)c1 | inactive | –
O=C(Cn1c(SCC(=O)N2CCc3ccccc3C2)nc2ccccc21)NC1CCCC1 | 25.1 µM (active) | –
O=C(N/N=C1/C[C@@H](O)[C@@H](O)[C@@H]2[C@H]3C(=O)N(c4ccc(F)cc4F)C(=O)[C@@H]3CC[C@H]12)OCc1ccccc1 | – | -17.3% [at 11.4 µM]
CCCCCCCCCCCCCCCC[N+](C)(C)CCN(Cc1ccc(OC)cc1)c1ncccn1 | 12.6 µM (active) | –
NNC(=O)CNC(c1ccccc1)c1cc(Br)ccc1NC(=O)c1ccccc1Br (stereo not drawn) | 7.94 µM (active) | –
CC(=O)NCCc1c(Cc2ccccc2)[nH]c2ccccc12 | inactive | –
Cn1cccc1C(=O)N1CCC2(CCN(C(=O)Nc3cccc(F)c3)CC2)CC1 | inactive | –
O=S(=O)(NCc1cc(-c2ccccc2Cl)no1)c1ccc(Cl)cc1 | 12.6 µM (active) | –
Cc1noc(C)c1-c1cncnc1NC1CC1 | inactive | –
O=C(N/N=C1/C[C@@H](O)[C@@H](O)[C@@H]2[C@@H]3C(=O)N(Cc4ccccc4)C(=O)[C@H]3CC[C@@H]12)OCc1ccccc1 | – | 9.46% [at 11.4 µM]
O=C(CCNC(=O)Cn1ccc2ccccc2c1=O)NCCCN1CCN(c2ccc(F)cc2)CC1 | 10 µM (active) | –
Cc1nc2sccn2c(=O)c1Cl | inactive | –
CN(C)c1nc(-c2cccnc2)nc2ccccc12 | 15.8 µM (active) | –
O=C(N/N=C/c1ccc([N+](=O)[O-])o1)c1cc(-c2ccncc2)nc2ccccc12 | 14.1 µM (active) | –
CCOc1cc(/C=N/NC(=O)COc2cccc(C)c2)ccc1OC(=O)c1cccs1 | inactive | –
Cc1cc(C(C)(C)C)cc(CNC2CCCCC2)c1O | 0.501 µM (active) | –

SMILES | AC50 | activity, negative = inhibition
Cc1cc(N)n2ncc(-c3ccc(Cl)cc3)c2n1 | inactive | –
Cc1c(N2C(=O)CS/C2=N\N=C\c2ccc(Cl)cc2)c(=O)n(-c2ccccc2)n1C | inactive | –
CC(=O)N1CCC2(CC1)CN(c1ccncc1)C2 | inactive | –
CCOC(=O)c1c(C)c(C)n2c1NC(=O)C2 | – | -4.83% [at 11.4 µM]
CC(/C=N/NC(=O)c1cccc([N+](=O)[O-])c1)=C\c1ccccc1 | inactive | –
CCc1nnc(NC(=O)c2c(C)nn(-c3ccccc3)c2Cl)s1 | inactive | –
O=C1[C@@H]2[C@H]3[C@H](O)[C@H](O)C/C(=N/OC[C@@H](O)COCc4ccco4)[C@@H]3CC[C@H]2C(=O)N1c1ccc(F)cc1F | – | 10.9% [at 11.4 µM]
CO[C@H]1COC(=O)C/C=C\[C@@H](C)COC(=O)[C@@H](OCc2ccccc2)/C=C\[C@@H]1C | – | 1.83% [at 11.4 µM]
NC(=O)[C@H]1CC2(CC(c3cccc(NC(=O)c4ccccc4)c3)=NO2)CN1C(=O)[C@H]1CCC(=O)N1 (stereo partly drawn) | inactive | –
O=C(C1CCCCC1)N1CC(=O)N2CCc3ccccc3[C@@H]2C1 | inactive | –
Cc1ccc(OCC(=O)Nc2ccccc2-c2ccccc2)cc1 | inactive | –
Cn1c(SC2=CS(=O)(=O)c3ccccc32)nc2ccccc21 | inactive | –
NC(=O)CNC(=O)[C@@H]1CC2(CC(c3ccc(Cl)cc3)=NO2)CN1C(=O)c1ccccc1 (stereo partly drawn) | inactive | –
CC(C)NC(=O)N1CCCC2(CCN(S(=O)(=O)c3ccccc3)CC2)C1 | 0.316 µM (active) | –
O=C(CP(=O)(c1ccccc1)c1ccccc1)Nn1cnnc1 | inactive | –
NC(=NCc1ccccc1)NC(=O)c1nc(Cl)c(N)nc1N | 15.8 µM (active) and 5.01 µM (active) | –
CCOC(=O)c1cnn(-c2cc(Oc3ccccc3)ncn2)c1N | inactive | –
CCc1nnc(NC(=O)C2CCN(C(=O)NC3CCCCC3)CC2)s1 | inactive | –
O=C(O)c1ccccc1NCn1c(=S)sc2ccccc21 | – | -8.67% [at 11.4 µM]
COC(=O)[C@@H]1CC[C@H](C)[C@@H](c2ccc(C)cc2)N1C(=O)c1ccc(/C=N\OC[C@@H]2O[C@H](c3ccccc3)C=C[C@@H]2Oc2ccc(OC)cc2)cc1 | – | 3.42% [at 11.4 µM]
